Source: PubChem BioAssay AID1159580 (chemical genetic matrix, 2015)
About 2,000 (36%) of roughly 5,500 compounds were called active. Inconclusive results (about 18%) are left out. Rule as the data show it: active = normalized growth mostly below about 0.91 (no sharp cut-off); inconclusive = no clear call, values can overlap the other calls; inactive = mostly above about 0.92. The list shows a part of the results.

Assay: chemical genetic growth profiling, strain panel (AID 1159580);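 also: tested at 20 µM; growth read once vehicle control cultures reached saturation at 30 °C; 1 = growth at the plate median or of vehicle wells; lower values mean less growth of the strain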
Conditions: S. cerevisiae deletion strains, growth OD
[1] = locus YAL021C, strain ccr4, stronger effect = lower value
[2] = locus YAL026C, strain drs2, stronger effect = lower value
[3] = locus YAL030W, strain snc1, stronger effect = lower value
[4] = locus YBL061C, strain skt5, stronger effect = lower value
[5] = locus YBR009C, strain hhf1, stronger effect = lower value
[6] = locus YBR023C, strain chs3, stronger effect = lower value
[7] = locus YBR171W, strain sec66, stronger effect = lower value
[8] = locus YBR231C, strain swc5, stronger effect = lower value
[9] = locus YBR279W, strain paf1, stronger effect = lower value
[10] = locus YCL011C, strain gbp2, stronger effect = lower value
[11] = locus YCL016C, strain dcc1, stronger effect = lower value
[12] = locus YCL061C, strain MRC1, stronger effect = lower value
[13] = locus YCL069W, strain vba3, stronger effect = lower value
[14] = locus YCR088W, strain abp1, stronger effect = lower value
[15] = locus YDL005C, strain med2, stronger effect = lower value
[16] = locus YDL040C, strain nat1, stronger effect = lower value
[17] = locus YDR001C, strain nth1, stronger effect = lower value
[18] = locus YDR069C, strain doa4, stronger effect = lower value
[19] = locus YDR137W, strain rgp1, stronger effect = lower value
[20] = locus YDR159W, strain sac3, stronger effect = lower value
[21] = locus YDR297W, strain sur2, stronger effect = lower value
[22] = locus YDR334W, strain swr1, stronger effect = lower value
[23] = locus YDR335W, strain msn5, stronger effect = lower value
[24] = locus YDR392W, strain spt3, stronger effect = lower value
[25] = locus YEL003W, strain gim4, stronger effect = lower value
[26] = locus YEL037C, strain rad23, stronger effect = lower value
[27] = locus YEL061C, strain CIN8 (second series), stronger effect = lower value
[28] = locus YER015W, strain faa2, stronger effect = lower value
[29] = locus YER016W, strain bim1, stronger effect = lower value
[30] = locus YER111C, strain swi4, stronger effect = lower value
[31] = locus YER155C, strain BEM2 (second series), stronger effect = lower value
[32] = locus YFR010W, strain ubp6, stronger effect = lower value
[33] = locus YGL167C, strain pmr1, stronger effect = lower value
[34] = locus YGL173C, strain kem1, stronger effect = lower value
[35] = locus YGL227W, strain vid30, stronger effect = lower value
[36] = locus YGL240W, strain doc1, stronger effect = lower value
[37] = locus YGL253W, strain hxk2, stronger effect = lower value
[38] = locus YHR013C, strain ard1, stronger effect = lower value
[39] = locus YHR027C, strain rpn1, stronger effect = lower value
[40] = locus YHR142W, strain chs7, stronger effect = lower value
[41] = locus YJL092W, strain hpr5, stronger effect = lower value
[42] = locus YJL095W, strain BCK1 (second series), stronger effect = lower value
[43] = locus YJL115W, strain asf1, stronger effect = lower value
[44] = locus YJL129C, strain trk1, stronger effect = lower value
[45] = locus YJL154C, strain vps35, stronger effect = lower value
[46] = locus YJL164C, strain tpk1, stronger effect = lower value
[47] = locus YJL166W, strain qcr8, stronger effect = lower value
[48] = locus YJL187C, strain SWE1, stronger effect = lower value
[49] = locus YKL160W, strain elf1, stronger effect = lower value
[50] = locus YKR026C, strain gcn3, stronger effect = lower value
[51] = locus YKR091W, strain srl3, stronger effect = lower value
[52] = locus YLL001W, strain dnm1, stronger effect = lower value
[53] = locus YLL026W, stronger effect = lower value
[54] = locus YLL041C, strain sdh2, stronger effect = lower value
[55] = locus YLR027C, strain aat2, stronger effect = lower value
[56] = locus YLR221C, strain rsa3, stronger effect = lower value
[57] = locus YLR258W, strain gsy2, stronger effect = lower value
[58] = locus YLR262C, strain YPT6 (second series), stronger effect = lower value
[59] = locus YLR320W, strain mms22, stronger effect = lower value
[60] = locus YLR342W, strain FKS1, stronger effect = lower value
[61] = locus YLR357W, strain rsc2, stronger effect = lower value
[62] = locus YLR370C, strain arc18, stronger effect = lower value
[63] = locus YLR384C, strain iki3, stronger effect = lower value
[64] = locus YML120C, strain ndi1, stronger effect = lower value
[65] = locus YMR058W, strain fet3, stronger effect = lower value
[66] = locus YMR125W, strain sto1, stronger effect = lower value
[67] = locus YMR129W, stronger effect = lower value
[68] = locus YMR205C, strain PFK2, stronger effect = lower value
[69] = locus YMR231W, strain pep5, stronger effect = lower value
[70] = locus YNL071W, strain lat1, stronger effect = lower value
[71] = locus YNL209W, strain ssb2, stronger effect = lower value
[72] = locus YNL248C, strain rpa49, stronger effect = lower value
[73] = locus YNL322C, strain KRE1 (second series), stronger effect = lower value
[74] = locus YNR049C, strain mso1, stronger effect = lower value
[75] = locus YOR001W, strain rrp6, stronger effect = lower value
[76] = locus YOR070C, strain gyp1, stronger effect = lower value
[77] = locus YOR080W, strain dia2, stronger effect = lower value
[78] = locus YOR083W, strain WHI5, stronger effect = lower value
[79] = locus YOR106W, strain vam3, stronger effect = lower value
[80] = locus YOR265W, strain rbl2, stronger effect = lower value
[81] = locus YOR270C, strain vph1, stronger effect = lower value
[82] = locus YOR290C, strain snf2, stronger effect = lower value
[83] = locus YPL051W, strain arl3, stronger effect = lower value
[84] = locus YPL078C, strain atp4, stronger effect = lower value
[85] = locus YPL106C, strain sse1, stronger effect = lower value
[86] = locus YPL240C, strain hsp82, stronger effect = lower value

Measured: normalized growth

CC12CCC(OC(=O)c3ccccc3)CC1CCc1ccccc12 (configuration not stated)
inactive: [1] 0.986 | [2] 0.99 | [3] 0.999 | [4] 0.995 | [5] 1 | [6] 0.995 | [7] 0.968 | [8] 0.939 | [9] 1.01 | [10] 1 | [11] 0.991 | [12] 0.998 | [13] 0.996 | [14] 0.984 | [15] 0.987 | [16] 0.979 | [17] 0.985 | [18] 0.98 | [19] 0.964 | [20] 0.99 | locus YDR195W, strain ref2 0.964 | [21] 0.995 | [22] 0.959 | [23] 0.997 | [24] 0.866 | [25] 0.985 | [26] 0.991 | [28] 0.998 | [30] 0.988 | [31] 0.967 | [32] 0.992 | [33] 0.981 | [34] 0.987 | [35] 0.986 | [36] 0.952 | [37] 1.01 | [38] 0.855 | [39] 0.999 | [40] 1.01 | [41] 0.989 | [42] 1 | [43] 0.989 | [44] 0.999 | [45] 0.992 | [46] 0.989 | [47] 1 | [48] 1 | [49] 1 | [50] 0.965 | [51] 0.984 | [52] 1.01 | [53] 0.993 | [54] 0.994 | [55] 1.01 | [56] 1 | [57] 1 | [58] 1.04 | [59] 1 | [60] 0.987 | [61] 0.986 | [62] 0.995 | [63] 1 | [64] 1 | [65] 1 | [66] 0.975 | [67] 0.986 | [68] 1.01 | [69] 0.99 | [70] 0.992 | [71] 0.997 | [72] 1.01 | [73] 0.982 | [74] 0.994 | [75] 0.999 | [76] 1.01 | [77] 0.965 | [78] 0.995 | [79] 1.01 | [80] 0.998 | [81] 1.06 | [82] 0.955 | [83] 1 | [84] 1.01 | [85] 0.992 | [86] 0.988
active: [27] 0.841 | [29] 0.907

CC1CC(OC(=O)c2ccccc2O)CC(C)(C)C1 (configuration not stated)
inactive: [1] 0.977 | [2] 0.989 | [3] 0.985 | [4] 0.97 | [5] 0.914 | [6] 0.974 | [7] 0.987 | [8] 0.961 | [9] 0.98 | [10] 0.969 | [11] 0.991 | [12] 0.983 | [13] 0.987 | [14] 0.99 | [15] 0.968 | [16] 0.983 | [17] 0.984 | [18] 0.943 | [19] 0.922 | [20] 0.977 | locus YDR195W, strain ref2 0.968 | [21] 0.973 | [22] 0.985 | [23] 0.992 | [24] 0.89 | [25] 0.974 | [26] 0.987 | [27] 0.965 | [28] 0.975 | [29] 0.982 | [30] 0.985 | [31] 0.982 | [32] 0.971 | [33] 0.962 | [34] 0.967 | [35] 0.978 | [36] 0.933 | [37] 1 | [38] 0.865 | [39] 0.989 | locus YHR030C, strain SLT2, stronger effect = lower value 0.94 | locus YHR079C, strain IRE1, stronger effect = lower value 0.958 | [40] 0.978 | [41] 0.985 | [42] 0.993 | locus YJL095W, strain BCK1, stronger effect = lower value 1.01 | [43] 1 | [44] 0.896 | [45] 0.987 | [46] 0.97 | [47] 0.943 | [48] 0.974 | locus YJR066W, strain TOR1, stronger effect = lower value 0.943 | [49] 0.993 | [50] 0.953 | [51] 0.981 | [52] 1.01 | [53] 0.98 | [54] 0.989 | [55] 0.972 | locus YLR113W, strain HOG1, stronger effect = lower value 1 | [56] 0.925 | [57] 0.97 | [58] 0.904 | [59] 0.952 | [60] 0.949 | [61] 0.975 | [62] 0.978 | [63] 0.997 | [64] 0.987 | [65] 0.981 | [66] 0.975 | [67] 0.998 | [68] 0.906 | [69] 1 | [70] 0.974 | locus YNL183C, strain NPR1, stronger effect = lower value 0.947 | [71] 0.983 | [72] 0.989 | [73] 0.99 | [74] 0.982 | [75] 0.996 | [76] 0.989 | [77] 0.968 | [78] 1 | [79] 0.951 | locus YOR231W, strain MKK1, stronger effect = lower value 0.958 | [80] 0.989 | [81] 0.977 | [82] 0.915 | [83] 1.01 | [84] 0.995 | [85] 0.974 | [86] 0.958 | locus YPL256C, strain CLN2, stronger effect = lower value 0.94
